Laboratory results reported in publication PMC7862700, “An all-to-all approach to the identification of sequence-specific readers for epigenetic DNA modifications on cytosine”.

Assays:
Assay in all cases: DAPPL (digital affinity profiling via proximity ligation, sequencing); 10 mM Tris-HCl pH 7.5, 50 mM NaCl, 1 mM DTT, 4% glycerol, room temperature, 30 min; GST-TFs on glutathione beads, 16-mer random dsDNA library, 0.1% formaldehyde crosslink after washing; high values mean tight binding
Conditions in all cases: protein: recombinant; tags: N-terminal GST; dsDNA, one strand shown
FLI1 = target: T1, FLI1 (Homo sapiens, UniProt Q01543 1-452)
T1 sequence: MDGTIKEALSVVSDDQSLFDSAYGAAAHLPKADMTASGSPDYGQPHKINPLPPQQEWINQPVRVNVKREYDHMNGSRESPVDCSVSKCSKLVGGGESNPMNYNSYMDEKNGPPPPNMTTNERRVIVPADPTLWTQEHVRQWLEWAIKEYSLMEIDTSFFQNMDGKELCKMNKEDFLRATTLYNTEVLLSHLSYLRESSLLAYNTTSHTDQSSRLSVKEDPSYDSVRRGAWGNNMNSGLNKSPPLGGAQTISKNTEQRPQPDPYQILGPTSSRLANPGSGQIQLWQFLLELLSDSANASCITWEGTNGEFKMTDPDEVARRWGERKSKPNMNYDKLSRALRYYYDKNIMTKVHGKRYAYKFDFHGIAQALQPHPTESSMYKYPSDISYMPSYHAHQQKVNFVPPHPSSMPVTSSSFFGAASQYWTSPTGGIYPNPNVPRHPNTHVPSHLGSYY
Procedure, shortened: (§1)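 Human transcription factors fused to GST were expressed in yeast, captured on glutathione beads, given DNA barcodes and pooled with a GST-only negative control. Pools were incubated with 200 nmole of a 16-mer random double-stranded DNA library in Tris/NaCl/DTT/glycerol buffer at room temperature for 30 min. They were then washed, crosslinked with 0.1% formaldehyde, proximity-ligated (BsaI/T4 ligase, 1 h, 37 °C), PCR-amplified and sequenced on an Illumina NextSeq500. Binding signal is each 6-mer's read frequency for a factor divided by its frequency for the GST control.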

ELK1 = target: T2, ELK1 (Homo sapiens, UniProt P19419 1-428)
T2 sequence: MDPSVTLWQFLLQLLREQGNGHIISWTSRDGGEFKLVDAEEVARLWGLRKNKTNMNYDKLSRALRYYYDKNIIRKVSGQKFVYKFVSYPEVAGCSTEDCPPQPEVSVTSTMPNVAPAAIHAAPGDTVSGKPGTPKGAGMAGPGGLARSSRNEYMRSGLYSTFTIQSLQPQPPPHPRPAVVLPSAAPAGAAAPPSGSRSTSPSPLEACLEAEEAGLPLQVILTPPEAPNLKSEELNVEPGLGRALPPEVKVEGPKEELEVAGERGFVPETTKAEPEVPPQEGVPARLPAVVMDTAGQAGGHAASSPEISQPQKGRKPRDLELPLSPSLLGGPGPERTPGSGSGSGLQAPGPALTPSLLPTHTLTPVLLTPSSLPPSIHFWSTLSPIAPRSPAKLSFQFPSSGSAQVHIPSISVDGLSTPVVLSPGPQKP
Procedure, shortened: as §1

GABPA = target: T3, GABPA (Homo sapiens, UniProt Q06546 1-454)
T3 sequence: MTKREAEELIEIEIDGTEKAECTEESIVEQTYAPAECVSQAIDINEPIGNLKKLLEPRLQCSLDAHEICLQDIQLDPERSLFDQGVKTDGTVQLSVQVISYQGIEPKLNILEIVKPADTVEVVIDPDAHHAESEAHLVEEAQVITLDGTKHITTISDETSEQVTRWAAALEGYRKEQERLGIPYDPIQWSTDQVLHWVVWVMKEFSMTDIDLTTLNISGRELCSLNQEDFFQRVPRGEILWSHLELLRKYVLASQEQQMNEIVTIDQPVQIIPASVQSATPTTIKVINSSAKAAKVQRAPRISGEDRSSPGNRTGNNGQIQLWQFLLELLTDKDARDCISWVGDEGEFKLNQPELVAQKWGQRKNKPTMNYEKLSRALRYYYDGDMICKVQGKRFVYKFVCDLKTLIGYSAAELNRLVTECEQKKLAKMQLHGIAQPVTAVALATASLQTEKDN
Procedure, shortened: as §1

ERG = target: T4, ERG (Homo sapiens, UniProt P11308 1-479)
T4 sequence: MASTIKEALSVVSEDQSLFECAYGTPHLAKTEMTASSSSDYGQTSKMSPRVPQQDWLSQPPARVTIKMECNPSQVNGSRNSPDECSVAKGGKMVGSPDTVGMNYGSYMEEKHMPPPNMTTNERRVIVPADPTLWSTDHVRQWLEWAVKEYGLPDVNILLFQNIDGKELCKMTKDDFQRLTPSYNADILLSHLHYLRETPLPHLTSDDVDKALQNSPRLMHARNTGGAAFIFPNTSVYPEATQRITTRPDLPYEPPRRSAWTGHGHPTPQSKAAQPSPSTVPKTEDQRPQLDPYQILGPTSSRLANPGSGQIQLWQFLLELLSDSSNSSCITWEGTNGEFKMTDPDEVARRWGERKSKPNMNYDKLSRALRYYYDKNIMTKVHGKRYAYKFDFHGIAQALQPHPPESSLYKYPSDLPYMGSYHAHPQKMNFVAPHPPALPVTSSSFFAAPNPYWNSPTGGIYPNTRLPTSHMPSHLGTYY
Procedure, shortened: as §1

ELF1 = ELF1 (Homo sapiens, UniProt P32519 1-619)
ELF1, sequence (P32519 whole entry): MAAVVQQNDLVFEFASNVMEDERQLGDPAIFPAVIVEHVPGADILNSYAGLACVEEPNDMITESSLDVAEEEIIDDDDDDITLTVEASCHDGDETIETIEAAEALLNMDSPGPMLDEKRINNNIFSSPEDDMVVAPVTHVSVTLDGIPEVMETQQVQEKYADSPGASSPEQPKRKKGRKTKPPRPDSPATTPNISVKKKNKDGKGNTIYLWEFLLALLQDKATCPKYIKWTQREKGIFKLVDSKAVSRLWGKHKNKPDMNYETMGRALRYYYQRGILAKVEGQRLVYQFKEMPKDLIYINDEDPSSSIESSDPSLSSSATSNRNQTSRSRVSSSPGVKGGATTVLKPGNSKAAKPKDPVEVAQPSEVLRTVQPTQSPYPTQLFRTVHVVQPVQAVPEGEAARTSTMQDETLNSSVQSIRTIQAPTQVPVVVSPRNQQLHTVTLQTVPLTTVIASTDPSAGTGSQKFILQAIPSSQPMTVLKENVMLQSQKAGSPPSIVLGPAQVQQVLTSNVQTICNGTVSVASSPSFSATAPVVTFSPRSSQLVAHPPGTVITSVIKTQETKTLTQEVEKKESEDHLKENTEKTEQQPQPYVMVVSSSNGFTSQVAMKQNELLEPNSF
Procedure, shortened: as §1

EHF = target: T5, EHF (Homo sapiens, UniProt Q9NZC4 1-300)
T5 sequence: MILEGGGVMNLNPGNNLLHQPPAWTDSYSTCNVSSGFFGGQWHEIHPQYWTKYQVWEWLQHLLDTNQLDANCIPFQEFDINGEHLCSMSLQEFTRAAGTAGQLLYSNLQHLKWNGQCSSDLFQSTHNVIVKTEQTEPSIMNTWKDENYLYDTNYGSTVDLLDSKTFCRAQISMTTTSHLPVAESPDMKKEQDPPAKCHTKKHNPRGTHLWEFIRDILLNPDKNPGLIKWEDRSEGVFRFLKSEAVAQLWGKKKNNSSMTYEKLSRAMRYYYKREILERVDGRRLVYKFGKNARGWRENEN
Procedure, shortened: as §1

SPI1 = SPI1 (Homo sapiens, UniProt P17947 1-270)
Procedure, shortened: as §1

SPIB = SPIB (Homo sapiens, UniProt Q01892 1-262)
SPIB, sequence (Q01892 whole entry): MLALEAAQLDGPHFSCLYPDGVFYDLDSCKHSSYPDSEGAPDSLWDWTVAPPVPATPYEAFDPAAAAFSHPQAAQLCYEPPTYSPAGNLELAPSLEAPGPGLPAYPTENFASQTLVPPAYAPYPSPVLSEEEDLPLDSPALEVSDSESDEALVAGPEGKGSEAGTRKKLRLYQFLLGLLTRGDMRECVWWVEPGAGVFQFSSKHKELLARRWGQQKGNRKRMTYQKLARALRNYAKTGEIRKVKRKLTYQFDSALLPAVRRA
Procedure, shortened: as §1

ELK3 = target: T6, ELK3 (Homo sapiens, UniProt P41970 1-407)
T6 sequence: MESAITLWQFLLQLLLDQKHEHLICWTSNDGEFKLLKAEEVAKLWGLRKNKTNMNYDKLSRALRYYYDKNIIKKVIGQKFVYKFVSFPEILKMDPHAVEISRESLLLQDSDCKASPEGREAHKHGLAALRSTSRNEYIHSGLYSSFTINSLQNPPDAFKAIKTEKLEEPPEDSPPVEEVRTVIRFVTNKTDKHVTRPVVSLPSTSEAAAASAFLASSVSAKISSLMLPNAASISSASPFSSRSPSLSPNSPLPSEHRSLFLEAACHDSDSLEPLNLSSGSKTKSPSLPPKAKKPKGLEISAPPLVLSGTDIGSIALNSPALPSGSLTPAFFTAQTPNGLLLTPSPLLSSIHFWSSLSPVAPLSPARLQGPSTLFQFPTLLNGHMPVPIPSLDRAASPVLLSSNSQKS
Procedure, shortened: as §1

FEV = target: T7, FEV (Homo sapiens, UniProt Q99581 1-238)
T7 sequence: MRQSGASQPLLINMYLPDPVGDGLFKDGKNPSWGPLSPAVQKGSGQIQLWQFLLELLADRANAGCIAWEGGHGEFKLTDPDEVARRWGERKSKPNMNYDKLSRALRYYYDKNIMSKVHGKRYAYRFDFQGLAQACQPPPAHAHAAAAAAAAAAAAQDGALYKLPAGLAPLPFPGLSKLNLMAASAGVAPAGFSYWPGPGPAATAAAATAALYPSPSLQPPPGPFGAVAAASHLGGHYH
Procedure, shortened: as §1

ETV5 = ETV5 (Homo sapiens, UniProt P41161 1-510)
ETV5, sequence (P41161 whole entry): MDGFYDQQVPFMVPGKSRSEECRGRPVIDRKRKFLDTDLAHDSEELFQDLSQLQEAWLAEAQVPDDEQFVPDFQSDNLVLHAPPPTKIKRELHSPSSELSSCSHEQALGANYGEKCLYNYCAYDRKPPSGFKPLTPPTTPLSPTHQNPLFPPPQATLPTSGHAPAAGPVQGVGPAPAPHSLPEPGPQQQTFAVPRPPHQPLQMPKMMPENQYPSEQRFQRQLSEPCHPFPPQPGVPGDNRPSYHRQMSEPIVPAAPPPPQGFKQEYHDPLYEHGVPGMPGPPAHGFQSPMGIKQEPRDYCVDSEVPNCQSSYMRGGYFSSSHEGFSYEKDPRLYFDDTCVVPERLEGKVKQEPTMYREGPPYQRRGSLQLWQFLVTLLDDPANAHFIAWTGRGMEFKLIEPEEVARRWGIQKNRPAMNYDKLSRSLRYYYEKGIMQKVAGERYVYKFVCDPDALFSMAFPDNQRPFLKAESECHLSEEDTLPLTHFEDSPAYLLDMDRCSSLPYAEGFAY
Procedure, shortened: as §1

SPIC = target: T8, SPIC (Homo sapiens, UniProt Q8N5J4 1-248)
T8 sequence: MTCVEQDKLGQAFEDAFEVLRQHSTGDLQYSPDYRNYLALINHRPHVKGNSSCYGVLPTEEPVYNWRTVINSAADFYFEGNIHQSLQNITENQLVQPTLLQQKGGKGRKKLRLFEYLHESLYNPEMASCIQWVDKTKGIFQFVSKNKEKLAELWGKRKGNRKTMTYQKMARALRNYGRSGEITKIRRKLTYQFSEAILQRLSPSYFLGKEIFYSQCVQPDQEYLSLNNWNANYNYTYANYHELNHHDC
Procedure, shortened: as §1

ELF4 = ELF4 (Homo sapiens, UniProt Q99607 1-663)
ELF4, sequence (Q99607 whole entry): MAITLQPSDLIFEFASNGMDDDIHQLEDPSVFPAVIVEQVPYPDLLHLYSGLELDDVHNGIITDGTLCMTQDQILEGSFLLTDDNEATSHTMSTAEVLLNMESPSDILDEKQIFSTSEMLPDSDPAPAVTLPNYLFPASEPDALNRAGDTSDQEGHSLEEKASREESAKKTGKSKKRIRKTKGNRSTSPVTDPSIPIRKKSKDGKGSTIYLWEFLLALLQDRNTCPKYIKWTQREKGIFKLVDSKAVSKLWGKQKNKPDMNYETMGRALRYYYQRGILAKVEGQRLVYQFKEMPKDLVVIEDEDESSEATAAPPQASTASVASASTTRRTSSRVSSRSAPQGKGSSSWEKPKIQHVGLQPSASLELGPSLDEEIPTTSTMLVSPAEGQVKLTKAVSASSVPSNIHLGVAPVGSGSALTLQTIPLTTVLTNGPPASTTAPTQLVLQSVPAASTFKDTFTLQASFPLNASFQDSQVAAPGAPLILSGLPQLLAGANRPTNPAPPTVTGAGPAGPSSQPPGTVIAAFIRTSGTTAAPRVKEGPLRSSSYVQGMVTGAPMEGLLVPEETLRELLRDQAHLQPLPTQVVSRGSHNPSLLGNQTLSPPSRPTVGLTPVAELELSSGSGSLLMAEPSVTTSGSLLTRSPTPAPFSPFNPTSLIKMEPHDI
Procedure, shortened: as §1

ELK4 = target: T9, ELK4 (Homo sapiens, UniProt P28324-2 1-405)
T9 sequence: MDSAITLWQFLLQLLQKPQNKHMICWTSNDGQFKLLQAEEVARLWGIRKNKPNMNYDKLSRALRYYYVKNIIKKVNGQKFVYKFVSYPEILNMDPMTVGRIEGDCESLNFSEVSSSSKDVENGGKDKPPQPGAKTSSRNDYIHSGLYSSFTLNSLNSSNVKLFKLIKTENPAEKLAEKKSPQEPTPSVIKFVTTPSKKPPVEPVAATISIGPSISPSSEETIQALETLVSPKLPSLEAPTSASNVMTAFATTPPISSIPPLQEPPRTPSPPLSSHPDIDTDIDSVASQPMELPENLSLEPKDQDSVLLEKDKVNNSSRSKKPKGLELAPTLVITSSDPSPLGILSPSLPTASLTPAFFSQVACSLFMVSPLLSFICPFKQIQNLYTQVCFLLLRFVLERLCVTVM
Procedure, shortened: as §1

ETV2 = target: T10, ETV2 (Homo sapiens, UniProt O00321 1-342)
T10 sequence: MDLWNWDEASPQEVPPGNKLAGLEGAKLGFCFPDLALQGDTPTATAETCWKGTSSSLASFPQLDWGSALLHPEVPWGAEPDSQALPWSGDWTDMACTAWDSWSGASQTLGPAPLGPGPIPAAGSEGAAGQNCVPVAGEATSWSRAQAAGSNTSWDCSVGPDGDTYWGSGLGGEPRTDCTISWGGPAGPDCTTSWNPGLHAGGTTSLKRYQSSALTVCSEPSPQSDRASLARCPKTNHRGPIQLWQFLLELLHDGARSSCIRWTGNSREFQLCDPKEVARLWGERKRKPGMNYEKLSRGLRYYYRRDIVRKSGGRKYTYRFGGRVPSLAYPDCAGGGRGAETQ
Procedure, shortened: as §1

ELF3 = target: T11, ELF3 (Homo sapiens, UniProt P78545 1-371)
T11 sequence: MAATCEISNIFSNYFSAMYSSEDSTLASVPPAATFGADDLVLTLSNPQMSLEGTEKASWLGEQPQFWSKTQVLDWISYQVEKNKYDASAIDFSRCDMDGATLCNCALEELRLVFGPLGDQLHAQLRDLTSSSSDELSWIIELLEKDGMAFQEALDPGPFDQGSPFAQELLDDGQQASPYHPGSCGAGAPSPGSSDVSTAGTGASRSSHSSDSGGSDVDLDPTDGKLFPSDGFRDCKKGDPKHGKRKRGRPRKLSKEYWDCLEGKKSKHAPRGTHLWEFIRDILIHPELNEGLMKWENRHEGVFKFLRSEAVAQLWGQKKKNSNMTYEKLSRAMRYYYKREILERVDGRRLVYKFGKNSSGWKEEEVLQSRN
Procedure, shortened: as §1

ETV1 = ETV1 (Homo sapiens, UniProt P50549 1-477)
ETV1, sequence (P50549 whole entry): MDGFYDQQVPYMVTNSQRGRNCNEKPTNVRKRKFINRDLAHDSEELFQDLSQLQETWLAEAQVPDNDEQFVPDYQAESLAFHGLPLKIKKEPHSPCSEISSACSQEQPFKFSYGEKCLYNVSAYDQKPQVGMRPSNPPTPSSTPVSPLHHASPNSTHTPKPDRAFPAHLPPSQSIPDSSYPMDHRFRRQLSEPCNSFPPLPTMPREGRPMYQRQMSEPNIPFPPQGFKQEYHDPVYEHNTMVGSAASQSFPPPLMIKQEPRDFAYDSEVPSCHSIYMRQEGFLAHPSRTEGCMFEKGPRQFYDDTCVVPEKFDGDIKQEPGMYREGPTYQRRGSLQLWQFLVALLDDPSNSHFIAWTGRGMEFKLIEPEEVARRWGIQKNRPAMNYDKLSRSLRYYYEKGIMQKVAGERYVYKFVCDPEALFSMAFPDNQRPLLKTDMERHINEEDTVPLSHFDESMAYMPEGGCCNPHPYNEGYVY
Procedure, shortened: as §1

GCACAA
binding signal (FLI1): 1.1 fold enrichment (6-mer frequency, TF over GST control)
binding signal (ELK1): 1.13 fold enrichment (6-mer frequency, TF over GST control)
binding signal (GABPA): 1.09 fold enrichment (6-mer frequency, TF over GST control)
binding signal (ERG): 1.1 fold enrichment (6-mer frequency, TF over GST control)
binding signal (ELF1): 1.09 fold enrichment (6-mer frequency, TF over GST control)
binding signal (EHF): 1.1 fold enrichment (6-mer frequency, TF over GST control)
binding signal (SPI1): 1.05 fold enrichment (6-mer frequency, TF over GST control)
binding signal (SPIB): 1.09 fold enrichment (6-mer frequency, TF over GST control)
binding signal (ELK3): 1.12 fold enrichment (6-mer frequency, TF over GST control)
binding signal (FEV): 1.1 fold enrichment (6-mer frequency, TF over GST control)
binding signal (ETV5): 1.07 fold enrichment (6-mer frequency, TF over GST control)
binding signal (SPIC): 1.09 fold enrichment (6-mer frequency, TF over GST control)
binding signal (ELF4): 1.11 fold enrichment (6-mer frequency, TF over GST control)
binding signal (ELK4): 1.08 fold enrichment (6-mer frequency, TF over GST control)
binding signal (ETV2): 1.03 fold enrichment (6-mer frequency, TF over GST control)
binding signal (ELF3): 1.13 fold enrichment (6-mer frequency, TF over GST control)
binding signal (ETV1): 1.04 fold enrichment (6-mer frequency, TF over GST control)

CGGTTC
binding signal (FLI1): 1.3 fold enrichment (6-mer frequency, TF over GST control)
binding signal (ELK1): 1.43 fold enrichment (6-mer frequency, TF over GST control)
binding signal (GABPA): 1.19 fold enrichment (6-mer frequency, TF over GST control)
binding signal (ERG): 1.28 fold enrichment (6-mer frequency, TF over GST control)
binding signal (ELF1): 1.27 fold enrichment (6-mer frequency, TF over GST control)
binding signal (EHF): 1.27 fold enrichment (6-mer frequency, TF over GST control)
binding signal (SPI1): 1.3 fold enrichment (6-mer frequency, TF over GST control)
binding signal (SPIB): 1.33 fold enrichment (6-mer frequency, TF over GST control)
binding signal (ELK3): 1.35 fold enrichment (6-mer frequency, TF over GST control)
binding signal (FEV): 1.42 fold enrichment (6-mer frequency, TF over GST control)
binding signal (ETV5): 1.31 fold enrichment (6-mer frequency, TF over GST control)
binding signal (SPIC): 1.2 fold enrichment (6-mer frequency, TF over GST control)
binding signal (ELF4): 1.19 fold enrichment (6-mer frequency, TF over GST control)
binding signal (ELK4): 1.29 fold enrichment (6-mer frequency, TF over GST control)
binding signal (ETV2): 1.39 fold enrichment (6-mer frequency, TF over GST control)
binding signal (ELF3): 1.33 fold enrichment (6-mer frequency, TF over GST control)
binding signal (ETV1): 1.39 fold enrichment (6-mer frequency, TF over GST control)
